What all share (test): DAPPL (digital affinity profiling via proximity ligation, sequencing); 10 mM Tris-HCl pH 7.5, 50 mM NaCl, 1 mM DTT, 4% glycerol, room temperature, 30 min; GST-TFs on glutathione beads, 16-mer random dsDNA library, 0.1% formaldehyde crosslink after washing; high values mean tight binding
What all share (details): protein: recombinant; tags: N-terminal GST; dsDNA, one strand shown

One test addresses T1, FLI1 (Homo sapiens, UniProt Q01543 1-452).
T1 sequence: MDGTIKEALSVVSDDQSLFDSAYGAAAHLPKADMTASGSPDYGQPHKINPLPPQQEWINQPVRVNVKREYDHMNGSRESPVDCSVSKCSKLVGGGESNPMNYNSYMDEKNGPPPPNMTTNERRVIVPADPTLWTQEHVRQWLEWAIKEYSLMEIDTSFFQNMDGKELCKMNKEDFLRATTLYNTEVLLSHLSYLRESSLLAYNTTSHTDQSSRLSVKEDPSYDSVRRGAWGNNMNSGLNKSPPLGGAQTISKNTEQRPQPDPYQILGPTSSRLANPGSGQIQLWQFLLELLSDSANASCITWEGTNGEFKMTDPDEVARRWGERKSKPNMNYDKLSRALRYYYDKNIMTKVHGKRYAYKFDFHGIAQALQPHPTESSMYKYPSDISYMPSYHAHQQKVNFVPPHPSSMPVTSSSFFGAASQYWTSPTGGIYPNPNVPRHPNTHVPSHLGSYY
The essentials: (§1)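 Sequencing on an Illumina NextSeq500 followed washing, crosslinking with 0.1% formaldehyde, proximity ligation (BsaI/T4 ligase, 1 h, 37 °C) and PCR amplification of pools that had been incubated for 30 min at room temperature with 200 nmole of a random double-stranded 16-mer DNA library in Tris/NaCl/DTT/glycerol buffer. Each pool held DNA-barcoded human transcription factors, expressed in yeast as GST fusions and captured on glutathione beads, plus a tag-only sample. Binding signal is a hexamer's read frequency for a factor divided by its frequency in the tag-only sample.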

The target of a further test is T2, ELK1 (Homo sapiens, UniProt P19419 1-428).
T2 sequence: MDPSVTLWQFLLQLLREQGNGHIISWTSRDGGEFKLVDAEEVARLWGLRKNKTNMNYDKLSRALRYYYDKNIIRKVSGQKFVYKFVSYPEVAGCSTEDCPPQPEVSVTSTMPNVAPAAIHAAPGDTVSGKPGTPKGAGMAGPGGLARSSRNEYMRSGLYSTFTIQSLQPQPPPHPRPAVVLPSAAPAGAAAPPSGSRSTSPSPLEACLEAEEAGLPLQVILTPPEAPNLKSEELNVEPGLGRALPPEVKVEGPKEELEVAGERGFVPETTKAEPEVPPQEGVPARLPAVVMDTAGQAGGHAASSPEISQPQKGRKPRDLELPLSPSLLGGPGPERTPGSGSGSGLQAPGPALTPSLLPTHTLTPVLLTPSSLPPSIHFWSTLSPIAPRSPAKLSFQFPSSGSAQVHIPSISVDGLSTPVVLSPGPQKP
The essentials: as §1

Another test deals with T3, GABPA (Homo sapiens, UniProt Q06546 1-454).
T3 sequence: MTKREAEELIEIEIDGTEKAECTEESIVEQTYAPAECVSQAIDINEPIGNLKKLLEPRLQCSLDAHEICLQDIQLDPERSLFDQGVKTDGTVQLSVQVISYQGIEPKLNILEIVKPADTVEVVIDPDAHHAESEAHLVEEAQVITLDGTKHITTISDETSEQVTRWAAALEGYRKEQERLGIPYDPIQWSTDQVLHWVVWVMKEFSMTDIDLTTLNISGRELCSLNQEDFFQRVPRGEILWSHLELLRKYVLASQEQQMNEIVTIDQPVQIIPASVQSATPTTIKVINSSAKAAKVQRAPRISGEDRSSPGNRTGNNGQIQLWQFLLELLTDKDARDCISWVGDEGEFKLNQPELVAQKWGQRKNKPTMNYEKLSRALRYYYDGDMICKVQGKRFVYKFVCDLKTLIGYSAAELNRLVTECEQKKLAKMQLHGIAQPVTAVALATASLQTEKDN
The essentials: as §1

A further test addresses T4, ERG (Homo sapiens, UniProt P11308 1-479).
T4 sequence: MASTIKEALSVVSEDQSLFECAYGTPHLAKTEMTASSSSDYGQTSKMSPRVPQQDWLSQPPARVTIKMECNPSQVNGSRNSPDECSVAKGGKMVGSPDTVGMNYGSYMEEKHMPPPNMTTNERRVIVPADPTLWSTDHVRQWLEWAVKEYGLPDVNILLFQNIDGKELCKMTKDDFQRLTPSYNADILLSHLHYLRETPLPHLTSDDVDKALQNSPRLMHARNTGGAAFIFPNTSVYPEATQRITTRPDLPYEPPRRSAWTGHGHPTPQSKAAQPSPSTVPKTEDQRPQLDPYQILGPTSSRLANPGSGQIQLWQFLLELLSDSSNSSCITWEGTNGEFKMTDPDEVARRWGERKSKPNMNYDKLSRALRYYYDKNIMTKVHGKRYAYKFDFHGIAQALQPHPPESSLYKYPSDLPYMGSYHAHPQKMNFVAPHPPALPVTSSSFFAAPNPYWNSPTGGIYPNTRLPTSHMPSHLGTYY
The essentials: as §1

The target of another test is ELF1 (Homo sapiens, UniProt P32519 1-619). The essentials:
as §1

Another test has as its target T5, EHF (Homo sapiens, UniProt Q9NZC4 1-300).
T5 sequence: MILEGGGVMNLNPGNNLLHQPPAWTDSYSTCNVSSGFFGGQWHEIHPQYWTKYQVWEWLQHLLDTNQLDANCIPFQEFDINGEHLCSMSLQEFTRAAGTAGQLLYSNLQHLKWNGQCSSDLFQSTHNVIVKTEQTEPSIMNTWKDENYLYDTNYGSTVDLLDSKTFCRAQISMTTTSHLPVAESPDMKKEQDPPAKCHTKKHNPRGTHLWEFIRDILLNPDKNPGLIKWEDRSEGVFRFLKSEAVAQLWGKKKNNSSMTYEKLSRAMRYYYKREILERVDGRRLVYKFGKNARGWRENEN
The essentials:
as §1

In the next test the target is SPI1 (Homo sapiens, UniProt P17947 1-270). The essentials: as §1
A further test concerns the target SPIB (Homo sapiens, UniProt Q01892 1-262). The essentials:
as §1

A further test has as its target T6, ELK3 (Homo sapiens, UniProt P41970 1-407).
T6 sequence: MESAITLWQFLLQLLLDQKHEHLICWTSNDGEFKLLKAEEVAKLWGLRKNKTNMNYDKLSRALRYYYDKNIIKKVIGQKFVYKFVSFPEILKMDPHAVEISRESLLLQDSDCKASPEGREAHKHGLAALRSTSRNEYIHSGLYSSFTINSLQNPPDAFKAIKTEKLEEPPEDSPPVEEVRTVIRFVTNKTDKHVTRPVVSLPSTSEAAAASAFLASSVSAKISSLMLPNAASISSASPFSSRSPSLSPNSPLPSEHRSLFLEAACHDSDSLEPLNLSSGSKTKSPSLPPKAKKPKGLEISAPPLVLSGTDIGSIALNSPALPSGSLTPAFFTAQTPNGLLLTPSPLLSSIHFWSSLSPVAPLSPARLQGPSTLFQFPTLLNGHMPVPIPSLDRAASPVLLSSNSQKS
The essentials:
as §1

For a further test, the target named is T7, FEV (Homo sapiens, UniProt Q99581 1-238).
T7 sequence: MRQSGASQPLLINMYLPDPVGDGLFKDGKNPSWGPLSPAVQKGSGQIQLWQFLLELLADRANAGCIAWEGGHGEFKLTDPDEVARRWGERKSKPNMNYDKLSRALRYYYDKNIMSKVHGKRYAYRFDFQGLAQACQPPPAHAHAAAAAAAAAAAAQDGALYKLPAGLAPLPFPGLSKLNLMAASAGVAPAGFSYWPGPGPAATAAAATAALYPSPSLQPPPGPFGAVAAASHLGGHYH
The essentials: as §1

The next test addresses ETV5 (Homo sapiens, UniProt P41161 1-510). The essentials:
as §1

Another test concerns the target T8, SPIC (Homo sapiens, UniProt Q8N5J4 1-248).
T8 sequence: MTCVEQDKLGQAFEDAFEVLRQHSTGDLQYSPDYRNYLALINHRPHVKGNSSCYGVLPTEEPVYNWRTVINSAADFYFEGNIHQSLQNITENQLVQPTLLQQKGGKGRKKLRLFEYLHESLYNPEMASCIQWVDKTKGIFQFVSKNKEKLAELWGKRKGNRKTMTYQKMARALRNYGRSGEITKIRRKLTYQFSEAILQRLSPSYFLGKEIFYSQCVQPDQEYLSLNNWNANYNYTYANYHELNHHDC
The essentials: as §1

In a further test the target is ELF4 (Homo sapiens, UniProt Q99607 1-663). The essentials: as §1
Another test concerns the target ETV1 (Homo sapiens, UniProt P50549 1-477). The essentials: as §1
The next test addresses T9, ERF (Homo sapiens, UniProt P50548 1-548).
T9 sequence: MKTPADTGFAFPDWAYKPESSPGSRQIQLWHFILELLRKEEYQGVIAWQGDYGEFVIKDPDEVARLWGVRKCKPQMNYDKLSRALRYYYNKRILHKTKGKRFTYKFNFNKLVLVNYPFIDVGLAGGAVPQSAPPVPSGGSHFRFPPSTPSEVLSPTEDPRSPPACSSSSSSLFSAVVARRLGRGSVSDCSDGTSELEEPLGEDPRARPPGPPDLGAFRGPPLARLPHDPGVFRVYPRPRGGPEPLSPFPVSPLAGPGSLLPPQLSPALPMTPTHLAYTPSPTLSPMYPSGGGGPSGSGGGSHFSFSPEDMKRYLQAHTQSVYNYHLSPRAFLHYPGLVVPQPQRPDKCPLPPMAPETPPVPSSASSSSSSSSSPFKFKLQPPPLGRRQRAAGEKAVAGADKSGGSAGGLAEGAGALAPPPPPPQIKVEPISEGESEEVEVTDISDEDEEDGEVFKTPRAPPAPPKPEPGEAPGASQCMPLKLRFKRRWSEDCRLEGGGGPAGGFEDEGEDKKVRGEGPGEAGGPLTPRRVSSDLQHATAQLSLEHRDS
The essentials: as §1

In a further test the target is T10, ETV3L (Homo sapiens, UniProt Q6ZN32 1-361).
T10 sequence: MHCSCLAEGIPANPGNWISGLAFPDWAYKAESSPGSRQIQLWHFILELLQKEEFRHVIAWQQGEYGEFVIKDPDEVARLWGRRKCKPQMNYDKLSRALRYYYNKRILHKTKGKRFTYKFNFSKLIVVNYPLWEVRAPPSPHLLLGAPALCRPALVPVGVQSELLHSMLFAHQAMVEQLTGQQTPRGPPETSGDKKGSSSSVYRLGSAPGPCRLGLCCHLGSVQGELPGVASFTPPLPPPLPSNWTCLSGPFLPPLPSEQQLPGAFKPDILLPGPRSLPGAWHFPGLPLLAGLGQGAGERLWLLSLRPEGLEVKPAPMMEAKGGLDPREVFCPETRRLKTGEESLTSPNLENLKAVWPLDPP
The essentials: as §1

Another test concerns the target T11, ETS2 (Homo sapiens, UniProt P15036 1-469).
T11 sequence: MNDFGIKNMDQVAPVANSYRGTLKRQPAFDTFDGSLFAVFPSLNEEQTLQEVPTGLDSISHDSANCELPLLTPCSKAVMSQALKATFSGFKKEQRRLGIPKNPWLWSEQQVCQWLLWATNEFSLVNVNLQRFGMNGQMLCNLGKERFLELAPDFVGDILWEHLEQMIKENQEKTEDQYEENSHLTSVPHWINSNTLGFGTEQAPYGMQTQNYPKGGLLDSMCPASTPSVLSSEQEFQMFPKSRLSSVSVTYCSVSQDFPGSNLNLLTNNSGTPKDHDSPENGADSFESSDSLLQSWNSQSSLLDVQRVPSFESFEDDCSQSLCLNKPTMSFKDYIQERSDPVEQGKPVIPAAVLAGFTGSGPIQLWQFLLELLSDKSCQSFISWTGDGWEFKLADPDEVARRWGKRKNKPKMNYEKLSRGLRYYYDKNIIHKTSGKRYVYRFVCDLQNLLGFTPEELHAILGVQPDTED
The essentials: as §1

The next test concerns the target T12, ELF5 (Homo sapiens, UniProt Q9UKW6-2 1-255).
T12 sequence: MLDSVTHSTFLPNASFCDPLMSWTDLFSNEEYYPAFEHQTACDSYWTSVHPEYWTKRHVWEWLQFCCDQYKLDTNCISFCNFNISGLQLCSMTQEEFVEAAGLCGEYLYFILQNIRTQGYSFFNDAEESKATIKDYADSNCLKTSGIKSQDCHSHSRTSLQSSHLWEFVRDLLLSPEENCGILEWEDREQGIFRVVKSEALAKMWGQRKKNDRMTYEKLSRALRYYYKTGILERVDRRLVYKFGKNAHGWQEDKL
The essentials:
as §1

In a further test the target is T13, ETV3 (Homo sapiens, UniProt P41162-2 1-143).
T13 sequence: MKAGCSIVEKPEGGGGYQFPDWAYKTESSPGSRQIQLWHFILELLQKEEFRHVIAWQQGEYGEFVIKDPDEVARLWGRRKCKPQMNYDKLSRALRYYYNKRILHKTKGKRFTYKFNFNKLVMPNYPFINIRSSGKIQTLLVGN
The essentials:
as §1

For a further test, the target named is ETV6 (Homo sapiens, UniProt P41212 1-452). The essentials: as §1
ETV6, sequence (P41212 whole entry): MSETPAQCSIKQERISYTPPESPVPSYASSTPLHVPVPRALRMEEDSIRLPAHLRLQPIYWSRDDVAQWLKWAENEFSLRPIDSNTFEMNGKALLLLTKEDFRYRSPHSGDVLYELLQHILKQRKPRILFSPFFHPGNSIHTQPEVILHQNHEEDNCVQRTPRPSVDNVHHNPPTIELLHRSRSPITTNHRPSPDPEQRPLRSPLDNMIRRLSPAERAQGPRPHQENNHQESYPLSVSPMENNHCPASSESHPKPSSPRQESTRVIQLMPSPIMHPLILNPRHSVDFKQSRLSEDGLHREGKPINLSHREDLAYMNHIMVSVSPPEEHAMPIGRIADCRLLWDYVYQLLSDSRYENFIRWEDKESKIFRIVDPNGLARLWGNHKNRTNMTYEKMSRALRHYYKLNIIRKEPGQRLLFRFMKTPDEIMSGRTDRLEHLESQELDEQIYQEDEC

ELF4, sequence (Q99607 whole entry): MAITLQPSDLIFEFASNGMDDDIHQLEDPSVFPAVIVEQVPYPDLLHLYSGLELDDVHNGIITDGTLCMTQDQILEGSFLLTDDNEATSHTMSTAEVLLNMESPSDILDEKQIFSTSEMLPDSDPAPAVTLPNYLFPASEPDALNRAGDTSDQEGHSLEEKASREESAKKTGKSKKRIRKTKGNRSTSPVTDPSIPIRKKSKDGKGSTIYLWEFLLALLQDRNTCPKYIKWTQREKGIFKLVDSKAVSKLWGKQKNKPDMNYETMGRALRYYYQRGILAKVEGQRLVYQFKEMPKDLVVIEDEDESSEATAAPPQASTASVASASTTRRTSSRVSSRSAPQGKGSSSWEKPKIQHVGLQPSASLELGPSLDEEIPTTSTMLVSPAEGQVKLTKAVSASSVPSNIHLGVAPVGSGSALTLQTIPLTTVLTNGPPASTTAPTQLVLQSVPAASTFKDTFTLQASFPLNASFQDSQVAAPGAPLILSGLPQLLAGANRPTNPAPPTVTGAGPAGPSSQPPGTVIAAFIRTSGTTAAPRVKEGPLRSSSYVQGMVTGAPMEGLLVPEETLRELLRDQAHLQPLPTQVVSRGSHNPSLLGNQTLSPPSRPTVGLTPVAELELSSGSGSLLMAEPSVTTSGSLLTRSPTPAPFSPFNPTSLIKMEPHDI
ELF1, sequence (P32519 whole entry): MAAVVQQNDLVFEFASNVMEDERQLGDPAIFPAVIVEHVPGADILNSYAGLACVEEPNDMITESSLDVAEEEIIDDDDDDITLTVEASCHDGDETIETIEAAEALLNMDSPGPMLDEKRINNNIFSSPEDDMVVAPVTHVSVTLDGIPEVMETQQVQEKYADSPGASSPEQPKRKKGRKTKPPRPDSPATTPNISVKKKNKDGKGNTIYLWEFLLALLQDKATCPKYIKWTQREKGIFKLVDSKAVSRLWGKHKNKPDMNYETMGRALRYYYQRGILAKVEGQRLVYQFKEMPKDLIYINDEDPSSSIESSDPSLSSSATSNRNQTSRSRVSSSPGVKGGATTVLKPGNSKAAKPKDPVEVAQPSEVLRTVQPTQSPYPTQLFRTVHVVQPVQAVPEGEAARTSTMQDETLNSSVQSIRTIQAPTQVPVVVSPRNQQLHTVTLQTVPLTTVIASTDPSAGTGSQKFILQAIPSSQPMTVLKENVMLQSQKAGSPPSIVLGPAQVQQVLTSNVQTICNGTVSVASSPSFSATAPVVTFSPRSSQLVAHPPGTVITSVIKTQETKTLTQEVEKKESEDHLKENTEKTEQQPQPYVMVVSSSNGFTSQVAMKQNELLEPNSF
ETV1, sequence (P50549 whole entry): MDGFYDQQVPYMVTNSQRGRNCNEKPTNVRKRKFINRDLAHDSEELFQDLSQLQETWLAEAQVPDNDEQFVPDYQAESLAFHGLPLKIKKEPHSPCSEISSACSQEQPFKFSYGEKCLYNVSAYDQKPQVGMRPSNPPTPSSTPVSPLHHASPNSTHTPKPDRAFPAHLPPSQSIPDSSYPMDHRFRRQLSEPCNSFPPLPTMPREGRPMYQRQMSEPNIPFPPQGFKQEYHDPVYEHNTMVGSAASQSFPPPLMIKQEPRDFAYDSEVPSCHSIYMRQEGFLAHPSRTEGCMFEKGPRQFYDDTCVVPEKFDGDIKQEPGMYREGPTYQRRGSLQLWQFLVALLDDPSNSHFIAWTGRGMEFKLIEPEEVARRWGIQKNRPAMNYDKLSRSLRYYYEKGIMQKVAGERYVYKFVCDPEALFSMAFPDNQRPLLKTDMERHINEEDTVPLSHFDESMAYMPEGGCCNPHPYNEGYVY
ETV5, sequence (P41161 whole entry): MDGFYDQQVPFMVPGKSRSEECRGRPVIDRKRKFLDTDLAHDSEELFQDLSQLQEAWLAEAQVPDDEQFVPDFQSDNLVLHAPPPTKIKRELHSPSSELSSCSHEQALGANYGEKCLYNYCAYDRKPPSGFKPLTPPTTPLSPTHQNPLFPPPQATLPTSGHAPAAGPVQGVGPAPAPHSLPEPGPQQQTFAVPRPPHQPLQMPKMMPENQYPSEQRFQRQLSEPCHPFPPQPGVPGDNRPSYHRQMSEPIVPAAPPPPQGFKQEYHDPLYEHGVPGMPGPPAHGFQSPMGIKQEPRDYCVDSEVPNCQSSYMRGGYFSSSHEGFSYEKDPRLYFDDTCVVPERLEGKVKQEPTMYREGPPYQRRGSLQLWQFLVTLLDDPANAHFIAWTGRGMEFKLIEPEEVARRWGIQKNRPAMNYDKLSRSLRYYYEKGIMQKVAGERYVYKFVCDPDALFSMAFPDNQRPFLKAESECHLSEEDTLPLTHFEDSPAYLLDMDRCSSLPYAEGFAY
SPIB, sequence (Q01892 whole entry): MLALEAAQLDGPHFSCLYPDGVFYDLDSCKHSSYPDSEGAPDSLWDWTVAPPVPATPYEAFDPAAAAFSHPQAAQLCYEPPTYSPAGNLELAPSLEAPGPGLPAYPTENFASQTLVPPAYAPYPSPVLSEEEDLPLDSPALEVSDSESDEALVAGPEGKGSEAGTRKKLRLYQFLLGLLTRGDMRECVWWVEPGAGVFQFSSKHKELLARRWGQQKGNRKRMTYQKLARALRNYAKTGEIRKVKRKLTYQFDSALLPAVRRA

In the case of GTCTAC, the binding signal in the test with FLI1 was 1.09 fold enrichment (6-mer frequency, TF over GST control); with ELK1, 1.08 fold enrichment (6-mer frequency, TF over GST control); in the test with GABPA, 1.08 fold enrichment (6-mer frequency, TF over GST control); with ERG it was 1.05 fold enrichment (6-mer frequency, TF over GST control); in the test with ELF1, 1.05 fold enrichment (6-mer frequency, TF over GST control); in the test with EHF it was 1.16 fold enrichment (6-mer frequency, TF over GST control). Further, the binding signal with SPI1 was 1.12 fold enrichment (6-mer frequency, TF over GST control); in the test with SPIB it was 1.03 fold enrichment (6-mer frequency, TF over GST control); with ELK3, 1.06 fold enrichment (6-mer frequency, TF over GST control); with FEV, 1.08 fold enrichment (6-mer frequency, TF over GST control); with ETV5, 1.11 fold enrichment (6-mer frequency, TF over GST control); with SPIC it was 1.1 fold enrichment (6-mer frequency, TF over GST control). The binding signal with ELF4 was 1.09 fold enrichment (6-mer frequency, TF over GST control); in the test with ETV1, 1.19 fold enrichment (6-mer frequency, TF over GST control); with ERF, 1.07 fold enrichment (6-mer frequency, TF over GST control); in the test with ETV3L, 1.26 fold enrichment (6-mer frequency, TF over GST control); with ETS2, 1.13 fold enrichment (6-mer frequency, TF over GST control); with ELF5, 1.08 fold enrichment (6-mer frequency, TF over GST control). The binding signal with ETV3 is 1.06 fold enrichment (6-mer frequency, TF over GST control); with ETV6, 1 fold enrichment (6-mer frequency, TF over GST control).
